Composite z-score data for 29 compounds are collected here from PubChem BioAssay.

Each structure is given as a SMILES string.

This assay in a line: small-molecule microarray binders of probe aDKK1, primary screen, biochemical, biotinylated probe, 635/667 nm fluorescence (AID 1099).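 Further: score merges 667nm spot fluorescence with signal to noise across triplicate slides; reference of the scale not given here.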 As to conditions: higher = more signal.
As to `C=C(CCCC)C(=O)CC[C@@H](OC(=O)c1ccccc1-c1ccccc1C(=O)O)c1ccc(CO)o1`, the composite z-score is -0.0075.

For `O=C1c2ccccc2[C@](Cc2ccccc2I)(C(=O)O)[C@H](c2ccc(CO)cc2)N1Cc1ccccc1C(F)(F)F`, the composite z-score is -0.483. `O[C@@H](Cc1ccccc1)[C@@H](/C=C/c1ccccc1)NCc1ccccc1Br` returned a composite z-score of 0.151. As for `O=C(NCc1ccccc1)[C@@H]1c2ccccc2C(=O)N(Cc2cc(F)cc(C(F)(F)F)c2)[C@H]1c1ccc(CO)cc1`, the figure is 0.125; as for `CCCCN1CC=CC23O[C@@H]4/C=C\CCCOC(=O)C4[C@H]2C(=O)N(C(C)CO)[C@@H]3C1=O` (some centres undefined), -0.292; as for `CC(C)C(CO)N1C(=O)[C@@H]2[C@H]3C(=O)OCC=C[C@H]3OC23C=CCN(c2ccc4ccccc4c2)C(=O)[C@@H]13` (some centres undefined), -0.387. `C=C(/C(=C/C[C@@H](OC(=O)c1ccncc1)c1ccc(CO)o1)c1cc(C(=O)OC)ccc1OC)C(C)C` registered a composite z-score of -0.0623. In turn, `C=CC[C@@]1(C(=O)OC)N=C(c2ccc(OCCCO)cc2)O[C@@H]1c1ccccc1CN=[N+]=[N-]` returned a composite z-score of -0.0877. With `[N-]=[N+]=Nc1ccccc1[C@H]1OC(c2ccc(OCCCO)cc2)=N[C@@]1(CCS(=O)(=O)c1ccccc1)C(=O)N1CCOCC1`, the composite z-score turned out to be 1.8. `C=CCN1C(=O)[C@@]2(O[C@@H](CCO)[C@H]([Si](C)(C)c3ccc(OC)cc3)[C@H]2C)c2cc(N3C(=O)COc4ccccc43)ccc21`: the composite z-score is -0.447. As for `CCCC[C@H]1OB(O)C[C@H]2C1=C(COc1ccccc1)C[C@H]1C(=O)N(Cc3ccccc3)C(=O)[C@H]12`, the figure is -0.154; as for `C#C[C@H](O[Si](C#CCCCCCC)(C(C)C)C(C)C)c1ccccc1`, -0.109; as for `C=CCNC(=O)[C@H]1[C@@H]2C(=O)O[C@@H](c3ccccc3)[C@@H](c3ccccc3)N2[C@@H](c2ccc(O)cc2)[C@]12C(=O)Nc1ccc(C#Cc3ccc(OC)cc3)cc12`, 0.257. In the case of `[N-]=[N+]=NCc1ccccc1C[C@@]1(C(=O)NCc2ccccc2)N=C(c2ccc(OCCCO)cc2)O[C@@H]1c1ccccc1CN=[N+]=[N-]`, the composite z-score worked out at 1.09. As for `C[N+](C)(C)CCCC[C@@H]1NC(=O)[C@H]2C[C@@H](C(=O)O)[C@@H](c3cccc(OCCO)c3)N2C1=O`, the figure is 2.39; as for `C=CCN1Cc2ccccc2C[C@@]2(COC(c3ccc(OCCCO)cc3)=N2)C1=O`, 1.02. As for `[N-]=[N+]=NCc1ccccc1C[C@]1(C(N)=O)N=C(c2ccc(OCCCO)cc2)O[C@H]1c1ccccc1N=[N+]=[N-]`, the figure is 0.911; as for `CC(C)N1C(=O)c2ccccc2[C@](C)(C(=O)NCCCN(C)C)[C@@H]1c1ccc(CO)cc1`, 0.466. The figure for `COCCOC(=O)N1C(=O)[C@@]2(c3ccccc31)[C@H](C(=O)N1CCCCCCC1)[C@H]1C(=O)O[C@H](c3ccccc3)[C@H](c3ccccc3)N1[C@@H]2c1ccccc1OCCO` is 2.76; for `C=C(COC)C(=O)CC[C@@H](OC(=O)c1ccccc1-c1ccccc1C(=O)O)c1ccc(CO)o1` it is -0.4; for `COCCn1c(C(=O)N2CCCC2)cc2c1C[C@H]1CN(C(=O)c3ccccc3)[C@@](Cc3ccc(OC)cc3)(C(=O)OC)[C@@H]21` it is 1.41.

Take `COc1ccc([Si](C)(C)[C@H]2[C@H](CC(=O)N3CCC[C@H]3CO)O[C@@]3(C(=O)N(c4ccccc4)c4ccccc43)[C@@H]2C)cc1`: the composite z-score is -0.344.

For `C=CCC(OC(C)=O)[C@@H]1[C@@H](N(Cc2cc3ccccc3o2)C(=O)c2ccc(-c3ccccc3)cc2)c2cc(OCCCO)ccc2N1C(=O)Cc1ccc2ccccc2c1` (some centres undefined), the composite z-score was -0.172. The figure for `C/C=C/[C@H](CCn1cc([C@H](O)c2ccccc2)nn1)[Si](C)(C)c1ccc(OC)cc1` is -0.49; for `CCCC[C@@H]1C[C@H]1[C@@H](NC(=O)c1ccccc1)c1ccccc1` it is 0.599; for `O=C1OCCC=C[C@H]2OC34C=CCN(c5ccc6ccccc6c5)C(=O)[C@H]3N(CCCCCCO)C(=O)[C@@H]4C12` (some centres undefined) it is -0.0082. Compound `COc1ccc([Si](C)(C)[C@H]2[C@H](CC(=O)N(CCO)Cc3ccccc3)O[C@@]3(C(=O)N(Cc4cccc(N5C(=O)c6cccc7cccc5c67)c4)c4ccccc43)[C@@H]2C)cc1` came in with a composite z-score of -0.534. As for `C=CCC(OC(C)=O)[C@@H]1[C@@H](N(Cc2cc3ccccc3o2)C(=O)c2cccc3ccccc23)c2cc(OCCCO)ccc2N1C(=O)Cc1ccc(OC)cc1` (some centres undefined), the figure is 0.136; as for `COC(=O)[C@@]1(Cc2ccc(OC)cc2)[C@H]2c3cc(C(=O)N4CCCC4)n(CCc4ccccn4)c3C[C@H]2CN1C(=O)c1ccccc1`, 0.904.
